Compounds with a hit are over-represented: about 19% of the library has one in this group of screens.
DT40 TDP1 no CPT – qHTS for Inhibitors of human tyrosyl-DNA phosphodiesterase 1 (TDP1): qHTS in cells in absence of CPT; AID 686978, 2013; Potency, µM (doses to about 46.2 µM), hits mostly inhibitors; DT40 Tdp1-/- hTDP1 cells, no CPT, ATP luminescence, 48 h; 420,000 compounds, 15% hits; further: nearly all actives have a fitted effect of over 55% in size
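Seeded 400 DT40-hTDP1 cells/well (vehicle DMSO, no 20 nM CPT); pinned compounds; ≥48 hr at 37 °C; CellTiter-Glo luminescence as viability measure.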
IL-1B inflam inh – qHTS for Inhibitors of Inflammasome Signaling: IL-1-beta AlphaLISA Primary Screen; THP-1 LPS/ATP IL-1B secretion, AlphaLISA, 16 h; stronger effect = lower value; activity change, % at 57.5 µM; 360,000 compounds, 4.7% hits; in the data active means activity change below about -50%; inconclusive means mostly about -30% to -49%
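Secreted IL-1B measured by AlphaLISA bead assay after 16 h compound exposure of THP-1 cells; compounds (final up to 57.5 uM) added 1 h before LPS (250 ng/mL) and ATP (1.25 mM) stimulation; lower signal means less secretion.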
HT1080NT lethal – qHTS for induction of synthetic lethality in tumor cells producing 2HG: qHTS for the HT-1080-NT fibrosarcoma cell line. Potency, µM (series often up to 46.1 µM), hits mostly cytotoxic. 360,000 compounds, 1.6% hits. HT-1080-NT fibrosarcoma viability, CellTiter-Glo ATP luminescence, 48 h. AID 686970, 2013;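 further: NT is the 2HG producing partner of a matched IDH1 knockdown line; nearly all actives have a fitted effect of over 55% in size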
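750 cells/well, RPMI + 5% FBS; 2 h settle, compound pin-transfer, 48 h at 37 degrees C. CellTiter-Glo 10 min RT, luminescence. Normalized to DMSO and media-only wells.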
TDP1 cell CPT – qHTS for Inhibitors of human tyrosyl-DNA phosphodiesterase 1 (TDP1): qHTS in cells in presence of CPT; 420,000 compounds, 12% hits; Potency, µM (series often up to 46.2 µM), actives largely listed as inhibitors; AID 686979, 2013; chicken DT40 Tdp1-/-;hTDP1 cells + 20 nM CPT, ATP luminescence, 48 h; further: nearly all actives have a fitted effect of over 55% in size
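Chicken DT40 Tdp1-/- cells stably complemented with human TDP1 were seeded at 400 cells/well in medium containing 20 nM camptothecin, exposed to pin-transferred compounds, and grown at 37 °C for at least 48 hr. Viability was read as ATP luminescence.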
HT1080 IDH1KD tx – qHTS for induction of synthetic lethality in tumor cells producing 2HG: qHTS for the HT-1080-IDH1KD cell line; 360,000 compounds, 2% hits; AID 686971, 2013; Potency, µM (titrated, usually from 46.1 µM), usual class: cytotoxic; HT-1080 IDH1 knockdown viability, ATP luminescence, 48 h
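Knockdown cells (IDH1KD HT-1080) received compounds 2 h after plating at 750 cells/well and were kept 48 h at 37 °C in 5% FBS RPMI. A CellTiter-Glo luminescence read gave % activity for curve fitting.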
ELG1 repair inh – qHTS screen for small molecules that inhibit ELG1-dependent DNA repair in human embryonic kidney (HEK293T) cells expressing luciferase-tagged ELG1 | HEK293T ELG1-luciferase reporter, luminescence, 16 h; DNA damage induced by 5-fluorouridine | AID 504467, 2011 | 330,000 compounds, 2.3% hits | Potency, µM (series often up to 46.1 µM), actives largely listed as inhibitors; further: nearly all actives have a fitted effect of over 55% in size
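Luminescence from the luciferase reporter, measured 30 min after ONE-Glo reagent at room temperature, was the read-out. Beforehand, 2,000 cells per well were exposed for 16 hr at 37 °C to 5-fluorouridine together with compound or vehicle.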
Numbers stand for hits; . = inactive; ? = inconclusive; / = no result given; [ ] = dose if it differs, or a comment. Unless noted, the call rests on the fitted dose curve; in most records, active means well fitted curve in the direction sought with a large enough effect; inconclusive means small, poorly fitted or top-dose-only effect, or another doubt; inactive means no such curve, though single readings can be large; an effect the other way counts as inactive or inconclusive.

SMILES	DT40 TDP1 no CPT	IL-1B inflam inh	HT1080NT lethal	TDP1 cell CPT	HT1080 IDH1KD tx	ELG1 repair inh
O=C(OCc1ccc([N+](=O)[O-])cc1)c1cc([N+](=O)[O-])ccc1N1CCOCC1	23.1µM	.	?	16.4µM	?	?
COc1ccc(CC(=O)n2nc(-c3ccc(Cl)cc3)nc2NCc2ccco2)cc1	18.4µM	.	.[9.24 µM]	?	?	?
O=C(c1ccc2c(c1)OCO2)c1ccc[nH]1	.	.	.	.	.	/
O=C(C1=C(O)C(=O)N(CC2CCCO2)C1c1ccc(Cl)cc1Cl)c1ccco1 (stereo unspecified)	?	.	.	?	.	.
COc1ccc(-c2nc(-c3ccccc3)c(-c3cccs3)[nH]2)cc1OC	14.6µM	?	?	18.4µM	.[9.24 µM]	14.6µM
COc1ccc(CC(=O)NC2CC(=O)N(c3ccc4c(c3)OCCO4)C2)cc1 (stereo unspecified)	.	/	/	.	/	/
CCC1CCCCN1CC(=O)N1CCCc2c1c(=O)oc1ccc(OCc3ccccc3)cc21 (stereo unspecified)	10µM	/	/	15µM	/	/
O=C(c1ccccc1)N1CCN(C(=O)C23CC4CC(CC(C4)C2)C3)CC1	?	.	.	.	.	.
COc1nc(C#N)nc(N2CCCCC2)n1	20µM	/	/	?	/	/
OC1CCCN(c2c3c(nc4cc(-c5cccc(Cl)c5)nn24)CCC3)C1 (stereo unspecified)	?	-102	?	18µM	.	21µM
COc1ccc2c(c1)CC/C(=C/c1ccccn1)C2=O	?	?	.	?	.	?
CCC(NC(=S)NCc1ccc(F)cc1)c1ccc(C)cc1 (stereo unspecified)	?	?	?	?	?	.
O=[N+]([O-])c1ccc(/C=N/Nc2nc(N3CCCCCC3)nc(N3CCCCCC3)n2)o1	?	?	?	25.9µM	?	23.1µM
O=C(Nc1ccc(F)cc1)c1nc(S(=O)(=O)Cc2ccccc2)ncc1Cl	1.6µM	-95	23µM	2.1µM	15µM	?
COC(=O)c1nn(-c2ccc(OC)cc2)c(=O)c2c(N)sc(C)c12	16µM	.	.	23µM	.	.
Cc1ccc(S(=O)(=O)n2c(N)nc3cc(C)c(C)cc32)cc1	?	.	?	?	.	/
CCCn1c(SCC(=O)N2CCN(c3ccccc3)CC2)nc2ccccc2c1=O	?	.	.	?	.	?
CC1CCCCN1S(=O)(=O)c1ccc(N(C(=O)c2cnccn2)C(C(=O)NC2CCCC2)c2cccs2)cc1 (stereo unspecified)	20.6µM	.	.	?	.	.
COc1cccc(NC(=O)c2oc3ccccc3c2NC(=O)c2ccc3c(c2)OCO3)c1	?	/	.	14µM	.	?
Cc1ccc(Cn2nnc3c(=O)n(CC(=O)OCc4ccccc4)cnc32)cc1	16µM	.	.	18µM	.	.
CN(CC(=O)Nc1ccc(F)cc1)C(=O)CN1C(=O)NC(CCc2ccccc2)C1=O (stereo unspecified)	26µM	.	.	12µM	.	/
CCOC(=O)c1c(C)[nH]c(C)c1C(=O)COC(=O)/C=C/c1ccc(OC)cc1	8.2µM	.	?	7.31µM	14.6µM	?
O=C(c1cccc(Cl)c1)n1nc(-c2ccco2)nc1NCc1cccs1	.	/	/	.	/	/
CN1CCN(C(=O)C23CC4CC(C2)CC(c2ccccc2)(C4)C3)CC1	?	-53	.	?	.	.
C/C(=N\Nc1nc2ccccc2[nH]1)c1ccc2c(c1)OCCO2	?	-54	.	?	?	?
SMILES	DT40 TDP1 no CPT	IL-1B inflam inh	HT1080NT lethal	TDP1 cell CPT	HT1080 IDH1KD tx	ELG1 repair inh
COc1ccc(C2C(C#N)=C(C)NC3=C2C(=O)CC(C)(C)C3)cc1 (stereo unspecified)	.	.	.	.	.	.
O=C(c1ccccc1)N1CCC(=O)N(C(CO)Cc2ccccc2)CC1 (stereo unspecified)	.	.	.	.	.	/
COc1ccccc1N1CCN(C2CCCN(C(=O)CCc3c(C)noc3C)C2)CC1 (stereo unspecified)	.	.	.	.	.	.
COc1ccc(Cl)cc1C(=O)NNC(=O)c1nn(C)c(=O)c2ccccc12	16µM	.	.	?	?	?
COc1ccc(OC)c(NC(=O)Nc2c(O)ccc3ccccc23)c1	?	.	.	15µM	.	/
Cc1cccc(S(=O)(=O)NC(=O)C2(C)CCN2C(=O)Cc2ccc(-c3ccccc3)cc2)c1 (stereo unspecified)	?	.	.	.	.	/
O=[N+]([O-])c1cc(-c2nc(-c3ccccc3)no2)ccc1NCc1cccnc1	5.8µM	/	/	12µM	/	/
O=C(CN1CCOCC1)NNC(=O)c1ccc([N+](=O)[O-])cc1	.	.	.	.	.	.
COc1nc(OC)nc(N2CCCCCC2)n1	.	.	.	?	.[9.24 µM]	.
COC(=O)c1sc(N)c(C(=O)OC)c1CSc1nc2sc3c(c2c(=O)n1C)CCC3	25.9µM	.	.	?	.	.
O=C(Nc1ccccc1)N1CCC(c2nc(-c3ccc(S(=O)(=O)N4CCOCC4)cc3)no2)CC1	3.26µM	.	10µM	4.11µM	7.94µM	?
COc1cccc(CNC(=O)c2cccc(N3CCCS3(=O)=O)c2)c1	.	/	/	.	/	/
Cc1ccccc1N=Cc1cccc(O)c1O	10.3µM	.	.	?	14.6µM	.
O=C(CSc1ncc2c(n1)-c1cc(Cl)ccc1N(Cc1ccccc1)S2(=O)=O)Nc1ccc(F)cc1F	?	/	/	18µM	/	/
O=c1onc2cnc3ccccc3n12	13µM	/	/	?	/	/
CCOC(=O)c1cn2nc(-c3ccc(OCC)cc3)cc2nc1C1CCN(C(=O)OC(C)(C)C)CC1	16µM	.	.	?	.	.
CC(NC(=O)c1ccc2c(=O)n3c(nc2c1)CCC3)c1ccc(S(N)(=O)=O)cc1 (stereo unspecified)	.	.	.	.	.	.
Cc1ccc(-n2ncc3c(SCc4ccccn4)ncnc32)c(C)c1	16µM	-69	?	?	?	?
Cc1onc(-c2ccccc2)c1C(=O)Nc1cc(C(F)(F)F)ccc1N1CCOCC1	2.9µM	.	?	3.7µM	2.9µM	?
CCOC(=O)c1nc(Nc2ccc(C(=O)OC(C)C)cc2)c2ccccc2n1	4.11µM	/	/	5.17µM	/	/
CCN(CC)S(=O)(=O)c1ccc(N/N=C(\C)c2ccncc2)nc1	?	.	.	23.1µM	.	.
COc1ccc(C(=O)Nc2ccc(N3CCN(c4ccccc4)CC3)c(C(=O)O)c2)cc1	.	/	/	.	/	/

High-throughput results as filed in PubChem.
